A selection: hits, their analogues and other compounds. The true share with any hit is near 6.9%.
JNK3 inh: JNK3 (human) kinase inhibition. P53779. purified JNK3 kinase activity, HTS. inhibition, % at 8 µM. hit rate 0.61% among 60,000. AID 746; in the data active = inhibition above about 17%
FXIa mix inh: blocks human factor XIa in pooled compound mixtures; P03951; purified FXIa, fluorogenic substrate; inhibition, % at 5 µM; hit rate 0.19% among 62,000; AID 680;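 also: each value is inhibition by a whole ten-compound pool holding the compound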
M1 antag: antagonists of rat M1 muscarinic receptor | P08482 | CHO-M1 cells, Fluo-4 calcium, ACh EC80 antagonist mode; active compounds read low | B-score at 10 µM | hit rate 3.4% among 64,000 | AID 628;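 active = calcium fluorescence response, raw or row-and-column corrected B-score, differing from the plate sample mean either way at a set confidence level, mostly lower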
M1 ag: activates the M1 muscarinic receptor. CHO-M1 cells, Fluo-4 calcium fluorescence, agonist mode; active compounds read high. B-score at 10 µM. hit rate 3% among 64,000;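 active = fluorescence rise, raw or as B-score row- and column-corrected plate score, outside the 99.7% band of its plate's samples, either direction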
FXIIa mix inh: factor XIIa (human) inhibition, mixture screen; purified FXIIa, fluorogenic substrate, pooled mixtures; inhibition, % at 5 µM; hit rate 0.2% among 62,000; AID 684
Her2 expr inh: lowers expression of human Her2 kinase; SKBR-3 HER2 protein level, AlphaScreen, 18-24 h; active compounds read low; HER2 level % of control, % at 10 µM; hit rate 0.69% among 65,000;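 active = HER2 level under 5% of the carrier-only control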;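 also: lower value means stronger loss of Her2 protein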
Target sequence (P04626 whole entry, looked up): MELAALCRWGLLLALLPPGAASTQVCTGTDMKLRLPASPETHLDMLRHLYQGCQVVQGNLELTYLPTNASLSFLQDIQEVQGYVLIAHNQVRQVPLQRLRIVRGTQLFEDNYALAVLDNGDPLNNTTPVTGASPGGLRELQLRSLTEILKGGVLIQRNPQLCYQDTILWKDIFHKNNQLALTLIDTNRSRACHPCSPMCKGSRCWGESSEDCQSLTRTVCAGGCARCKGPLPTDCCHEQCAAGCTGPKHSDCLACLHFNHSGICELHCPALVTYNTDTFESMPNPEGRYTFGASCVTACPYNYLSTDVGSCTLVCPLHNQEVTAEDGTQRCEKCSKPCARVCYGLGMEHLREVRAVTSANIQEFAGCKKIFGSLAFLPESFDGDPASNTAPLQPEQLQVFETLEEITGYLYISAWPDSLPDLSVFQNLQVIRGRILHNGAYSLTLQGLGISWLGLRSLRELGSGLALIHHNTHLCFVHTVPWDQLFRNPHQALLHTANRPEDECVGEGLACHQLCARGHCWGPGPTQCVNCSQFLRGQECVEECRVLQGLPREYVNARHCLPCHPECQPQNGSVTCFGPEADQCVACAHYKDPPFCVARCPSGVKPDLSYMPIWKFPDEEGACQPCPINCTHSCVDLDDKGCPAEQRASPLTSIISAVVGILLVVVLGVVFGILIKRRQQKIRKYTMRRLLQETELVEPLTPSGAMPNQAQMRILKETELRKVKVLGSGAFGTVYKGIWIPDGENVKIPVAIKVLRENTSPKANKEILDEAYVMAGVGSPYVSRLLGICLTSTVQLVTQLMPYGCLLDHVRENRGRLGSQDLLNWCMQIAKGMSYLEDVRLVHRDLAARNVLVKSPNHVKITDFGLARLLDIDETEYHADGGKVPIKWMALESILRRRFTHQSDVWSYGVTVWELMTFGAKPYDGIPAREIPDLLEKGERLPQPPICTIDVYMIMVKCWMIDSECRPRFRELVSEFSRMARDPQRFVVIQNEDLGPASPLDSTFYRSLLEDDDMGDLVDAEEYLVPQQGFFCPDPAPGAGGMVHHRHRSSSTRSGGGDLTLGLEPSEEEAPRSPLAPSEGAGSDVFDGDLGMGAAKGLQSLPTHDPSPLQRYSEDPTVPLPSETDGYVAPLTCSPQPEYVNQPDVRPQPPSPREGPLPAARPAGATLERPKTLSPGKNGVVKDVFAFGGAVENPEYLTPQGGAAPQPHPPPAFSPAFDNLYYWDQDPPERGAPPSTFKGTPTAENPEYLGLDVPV
Hits are given with their value. Rule as the data show it, unless noted: active = inhibition above about 20% (passing the limit was not always enough); inactive = the rest.

Results for CC1=C(C)C(=O)NC(Nc2nc(C)c3cc(C)cc(C)c3n2)N1 (stereo not given) ?
JNK3 inh: inactive; FXIa mix inh: inactive; M1 antag: inactive; M1 ag: inactive; FXIIa mix inh: inactive; Her2 expr inh: -14

Results for Cc1csc(SCC(=O)N2CCCC2)n1 ?
JNK3 inh: inactive; FXIa mix inh: inactive; FXIIa mix inh: inactive; Her2 expr inh: inactive

How did Cc1nn(C(=O)CCCC(=O)n2nc(C)c(Cl)c2C)c(C)c1Cl do in these assays?
JNK3 inh: inactive; FXIa mix inh: inactive; M1 antag: inactive; M1 ag: inactive; FXIIa mix inh: inactive; Her2 expr inh: inactive

Results for Cn1cc(Cl)nc1C(O)c1ccccc1 (stereo not given) ?
JNK3 inh: inactive; FXIa mix inh: inactive; M1 antag: inactive; M1 ag: inactive; FXIIa mix inh: inactive; Her2 expr inh: inactive

Results for CN1CC2=Cc3ccccc3OC23Oc2ccccc2C=C3C1 ?
JNK3 inh: inactive; FXIa mix inh: inactive; M1 antag: inactive; M1 ag: inactive; FXIIa mix inh: inactive; Her2 expr inh: -7.0

Results for COc1ccc(OC)c(Nc2nc(N)nc(-c3cc4ccccc4o3)n2)c1 ?
JNK3 inh: 32; FXIa mix inh: inactive; M1 antag: inactive; M1 ag: inactive; FXIIa mix inh: inactive; Her2 expr inh: inactive

What do the screens show for `O=C(Nc1nccs1)c1ccc(Br)o1`?
JNK3 inh: 18; FXIa mix inh: inactive; FXIIa mix inh: inactive; Her2 expr inh: inactive

How did CCOc1ccc(NS(=O)(=O)c2ccc3[nH]cc(C(=O)N(CC)CC)c(=O)c3c2)cc1 do in these assays?
JNK3 inh: inactive; FXIa mix inh: inactive; M1 antag: -11; M1 ag: 23; FXIIa mix inh: inactive; Her2 expr inh: inactive

What do the screens show for `CCC(=O)Nc1ccccc1C(=O)N1CCOCC1`?
JNK3 inh: inactive; FXIa mix inh: inactive; M1 antag: inactive; M1 ag: inactive; FXIIa mix inh: inactive; Her2 expr inh: inactive

What do the screens show for `Cc1ccc2[nH]c3c(c2c1)CCC3=O`?
JNK3 inh: inactive; FXIa mix inh: inactive; M1 antag: inactive; M1 ag: inactive; FXIIa mix inh: inactive; Her2 expr inh: inactive

Results for O=S(=O)(Nc1ccc2nc(-c3ccc(Br)o3)[nH]c2c1)c1ccccc1 ?
JNK3 inh: inactive; FXIa mix inh: inactive; M1 antag: inactive; M1 ag: inactive; FXIIa mix inh: 28; Her2 expr inh: inactive

How did CCn1cnc2scc(-c3ccccc3)c2c1=O do in these assays?
JNK3 inh: inactive; FXIa mix inh: inactive; M1 antag: 10; M1 ag: inactive; FXIIa mix inh: inactive; Her2 expr inh: inactive

Results for O=C(O)CC1C(=O)NCCN1Cc1ccc(F)c(F)c1 (stereo not given) ?
JNK3 inh: inactive; FXIa mix inh: inactive; M1 antag: 1.4; M1 ag: inactive; FXIIa mix inh: inactive; Her2 expr inh: inactive

Results for CCOC(=O)c1c(NC(=O)CSc2nc3cccnc3n2C)sc(C(C)=O)c1C ?
JNK3 inh: inactive; FXIa mix inh: inactive; M1 antag: inactive; M1 ag: inactive; FXIIa mix inh: inactive; Her2 expr inh: inactive

What do the screens show for `Cn1c(Cn2cnc3ccccc32)nnc1SCc1ccccc1`?
JNK3 inh: inactive; FXIa mix inh: inactive; M1 antag: inactive; M1 ag: inactive; FXIIa mix inh: inactive; Her2 expr inh: inactive

How did COCCOC(=O)c1c(C)oc2ccc(OC(=O)c3ccc4c(c3)OCO4)cc12 do in these assays?
JNK3 inh: inactive; FXIa mix inh: inactive; M1 antag: inactive; M1 ag: inactive; FXIIa mix inh: inactive; Her2 expr inh: inactive

What do the screens show for `CCN(CC)CCN1C(=O)C(=O)/C(=C(/O)c2ccc(C)cc2)C1c1cccnc1` (stereo not given)?
JNK3 inh: inactive; M1 antag: inactive; M1 ag: inactive; Her2 expr inh: inactive

Results for CCOC(=O)N1CCN(C2OC(=O)c3ccccc32)CC1 (stereo not given) ?
JNK3 inh: inactive; M1 antag: -2; M1 ag: 32; Her2 expr inh: inactive

How did COc1ccc(C)cc1S(=O)(=O)N(CC(=O)O)c1ccc(F)cc1 do in these assays?
JNK3 inh: inactive; FXIa mix inh: inactive; M1 antag: inactive; M1 ag: inactive; FXIIa mix inh: inactive; Her2 expr inh: inactive

How did CCOc1ccccc1NC(=O)COc1cccc(-n2cnnn2)c1 do in these assays?
JNK3 inh: 23; FXIa mix inh: inactive; M1 antag: inactive; M1 ag: inactive; FXIIa mix inh: inactive; Her2 expr inh: inactive

What do the screens show for `O=C(Cn1cnc2ccccc2c1=O)Nc1ccc(-c2nnc3n2CCCCC3)cc1`?
JNK3 inh: 30; FXIa mix inh: inactive; M1 antag: inactive; M1 ag: inactive; FXIIa mix inh: inactive; Her2 expr inh: inactive

What do the screens show for `Cn1c(=O)[nH]c(=O)c2c1nc(Br)n2CC(O)c1ccccc1` (stereo not given)?
JNK3 inh: inactive; FXIa mix inh: inactive; M1 antag: inactive; M1 ag: inactive; FXIIa mix inh: inactive; Her2 expr inh: inactive

Results for O=c1cc(CSc2nnnn2-c2ccccc2)[nH]c2[nH]n(-c3ccccc3)c(=O)c12 ?
JNK3 inh: inactive; FXIa mix inh: inactive; M1 antag: inactive; M1 ag: inactive; FXIIa mix inh: inactive; Her2 expr inh: inactive

What do the screens show for `CCc1ccc(NC(=O)CCNS(=O)(=O)c2cccc3nonc23)cc1`?
FXIa mix inh: inactive; M1 antag: inactive; M1 ag: inactive; FXIIa mix inh: inactive; Her2 expr inh: inactive

What do the screens show for `CC1(C)Cc2ccccc2-c2nnc(SCC(=O)N3CCN(c4ccccc4)CC3)n21`?
JNK3 inh: inactive; FXIa mix inh: inactive; M1 antag: inactive; M1 ag: 3.3; FXIIa mix inh: inactive; Her2 expr inh: inactive

Results for Cc1ccc(S(=O)(=O)C2(C(=O)Nc3cccc(F)c3)CC2)cc1 ?
JNK3 inh: inactive; FXIa mix inh: inactive; M1 antag: inactive; M1 ag: inactive; FXIIa mix inh: inactive; Her2 expr inh: inactive

How did O=C1CCC(=O)c2oc3ccccc3c2N1 do in these assays?
JNK3 inh: inactive; FXIa mix inh: inactive; M1 antag: inactive; M1 ag: inactive; FXIIa mix inh: 21; Her2 expr inh: inactive

Results for CCCOc1cc(CN2CCCCC2)cc(C(C)=O)c1 ?
JNK3 inh: inactive; FXIa mix inh: inactive; M1 antag: inactive; M1 ag: inactive; FXIIa mix inh: inactive; Her2 expr inh: inactive

How did CNC(=O)CN(C1CCCCC1)S(=O)(=O)c1ccc(OC)c(Cl)c1 do in these assays?
JNK3 inh: inactive; FXIa mix inh: inactive; M1 antag: inactive; M1 ag: inactive; FXIIa mix inh: 48; Her2 expr inh: inactive

Results for CCOC(=O)C1CCN(CCC(=O)Nc2cccc(Cl)c2)CC1 ?
JNK3 inh: inactive; FXIa mix inh: inactive; M1 antag: inactive; M1 ag: inactive; FXIIa mix inh: 35; Her2 expr inh: inactive

How did CC(C)(C)c1cc(C(c2cccnc2)N2CCN(CCO)CC2)cc(C(C)(C)C)c1O (stereo not given) do in these assays?
JNK3 inh: inactive; FXIa mix inh: inactive; M1 antag: inactive; M1 ag: inactive; FXIIa mix inh: inactive; Her2 expr inh: -15
